# Experimental data as given in ChEMBL document CHEMBL3988442, “University of Dundee, Small-Polar-MMV Screening Library” (2021).
# Experiments:
# [1] = target: T1, Aspartate--tRNA(Asp/Asn) ligase (Mycobacterium tuberculosis (strain ATCC 25618 / H37Rv)) (UniProt P9WFW3); assay: Assay for Asp RNA synthetase-1 from Mycobacterium tuberculosis; type: functional; design: scale not given: direction of the effect not stated beside the values; conditions: 30 µM; also: in the data most compounds retested in dose-response had high values
# T1 sequence (whole entry): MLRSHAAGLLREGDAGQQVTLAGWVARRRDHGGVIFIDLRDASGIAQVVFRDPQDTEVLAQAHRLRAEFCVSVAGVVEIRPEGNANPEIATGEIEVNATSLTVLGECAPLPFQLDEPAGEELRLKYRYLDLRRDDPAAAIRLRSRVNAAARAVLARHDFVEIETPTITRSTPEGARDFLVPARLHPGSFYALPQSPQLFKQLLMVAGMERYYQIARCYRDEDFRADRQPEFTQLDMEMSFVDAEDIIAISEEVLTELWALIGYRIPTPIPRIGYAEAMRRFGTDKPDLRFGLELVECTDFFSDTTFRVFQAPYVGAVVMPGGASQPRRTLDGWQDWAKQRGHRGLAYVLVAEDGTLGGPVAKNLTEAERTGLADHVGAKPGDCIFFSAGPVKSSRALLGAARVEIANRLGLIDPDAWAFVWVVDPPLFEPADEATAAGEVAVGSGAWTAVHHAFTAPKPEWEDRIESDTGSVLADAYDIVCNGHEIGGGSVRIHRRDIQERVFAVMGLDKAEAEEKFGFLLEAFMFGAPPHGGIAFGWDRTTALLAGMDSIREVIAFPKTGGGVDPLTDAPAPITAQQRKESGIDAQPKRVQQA
# [2] = target: Shiga toxin 2 (Escherichia coli O157:H7) (UniProt P09385+P09386); assay: E. coli 0.157:H7 Shiga Toxin SOP - stx2 screening assay; type: functional; design: scale not given: direction of the effect not stated beside the values; conditions: 30 µM
Compound,Percent Effect [1] [%],Percent Effect [2] [%]
Cc1nc(C)n(CC2CN(c3ccc(C#N)cn3)CCO2)n1 (configuration not stated),2.39,19.5
CCCOc1cc(CNC(=O)Nc2cccnc2N2CCCC2)ccn1,1.75,-9.71
Cc1noc([C@@]23CCO[C@@H]2CCN(C(=O)c2sccc2C)C3)n1,-0.466,-3.55
c1cnc(N2CCCC(NCc3cccc4c3OCCO4)C2)nc1 (configuration not stated),-1.35,4.24
COC1CC2(CCN(Cc3ccc4c(c3)OCO4)CC2)C1,-2.25,-2.07
Cc1nc(C)n(CC2CN(CCCOc3ccccc3C)CCO2)n1 (configuration not stated),1.31,4.82
COCc1cc(NCCc2ccc(F)cc2)n2nccc2n1,4.6,4.14
O=C(N[C@@H]1CN(Cc2ccccc2)C[C@@H]2CCCO[C@@H]21)C1CC1,1.66,-19.6
COC(=O)c1cccc(NC(=O)CN2CCN(S(C)(=O)=O)CC2)c1,1.93,10.4
Cn1cc(CNC2CCCN(Cc3noc(C4CC4)n3)C2)cn1 (configuration not stated),-1.26,24.8
COc1ncccc1C(=O)N1CCn2c(COCC3CC3)cnc2C1C (configuration not stated),-2.76,6.35
COc1ccc(CS(=O)(=O)CC(=O)NCC2CC2)cc1F,3.98,-12.5
Cn1cnnc1C1CCCN(C(=O)c2ccccc2Cl)C1 (configuration not stated),1.15,22.4
CN1CCN(C(=O)c2ccc(=O)n(C)c2)c2ccccc21,-7.61,-16.6
Cc1cc(CN2CCC(c3ccnn3CCO)CC2)no1,-1.46,-16.1
CCS(=O)(=O)N(C)CC(=O)Nc1ccc(Br)cn1,-2.34,-12.9
CCc1ccc(C(=O)N2CCN(CC(C)O)CC2)o1 (configuration not stated),0.745,5.26
COc1ccc(S(N)(=O)=O)cc1C(=O)N(C)Cc1cc(C)on1,-2.1,-47
Cc1cc(CC(=O)N(CC2CN(C)CCO2)c2nccs2)no1 (configuration not stated),-0.67,-18.7
O=C(CSc1ncccn1)N1C[C@H]2CC[C@@H]1CN(Cc1ccncc1)C2,3.45,-26.2
O=C(NCCCn1cccn1)C1(c2ccc(F)cc2)CC1,-8.14,-6.77
Cc1nc2cc(C3CCN(Cc4cccc(F)c4F)C3)nn2c(O)c1C (configuration not stated),2.37,-139
CCN(C(=O)COC)C(c1cccnc1)c1cc(C)cc(C)c1 (configuration not stated),1.28,-51.4

Compound,Percent Effect [1] [%],Percent Effect [2] [%]
Cc1ccc(C(=O)N2CCC3(CC2)CC(N2CCOCC2)C3)cc1,-1.52,3.95
Cc1ncc(CNC(=O)Nc2cc(C(F)(F)F)c[nH]c2=O)s1,2.67,-19.6
Cn1ncc2c(N3CCN(C(N)=O)CC3)nc(C3CCCC3)nc21,1.25,-24.2
c1cnnc(N2CCCC(NCc3ccc(-n4ccnc4)cc3)C2)c1 (configuration not stated),-2.02,10.2
CN(C)C(=O)N1CCN(Cc2nnc(C(C)(C)C)o2)CC1,-2.73,3.28
Cn1cc(Cl)cc1C(=O)N1CCN(Cc2ccsc2)CC1,-1.54,15.6
CCN(CC)C(=O)CCc1c(C)nc2cc(O)nn2c1C,-1.56,-6.53
Cc1csc(CNC(=O)NCC(O)c2cccc(Cl)c2)n1 (configuration not stated),3.71,-10.8
O=C(N[C@@H]1CN(Cc2cccs2)[C@@H]2CCCO[C@@H]21)C1CC1,4.13,-24
CCN(CC)C(C(=O)NCc1ccc(N2CCCC2)nc1)C(C)C (configuration not stated),-8.76,9.3
Cc1cc(C)n(CC2CCCN2C(=O)c2ccc3c(c2)OCO3)n1 (configuration not stated),-1.99,-23.4
CN(C)c1nc2c(c(N3CCC(O)CC3)n1)CN(CC1CCNC1)CC2 (configuration not stated),3.47,-11.1
O=C(NC[C@]12COC[C@H]1CN(C1CCOCC1)C2)c1ccco1,1.57,-3.12
COc1ccc(CN2CCCC(Nc3cccc(F)c3)C2)cc1O (configuration not stated),5.06,5.84
O=C(NC1CCCC1)N1CCCC(c2nccn2Cc2ccncc2)C1 (configuration not stated),-4.62,12.8
CC(NC(=O)NCCCN(C)C)c1ccc2c(c1)CCC(=O)N2 (configuration not stated),-3.92,7.67
Cc1ccccc1C1(C(=O)NCCN2CCCC2)CCOCC1,11.1,12.4
Cc1ncsc1C(=O)NCCOc1ncc(Cl)cc1Cl,3.06,-33.3
COc1ncccc1C(=O)N1CCC(c2nnc(C3CC3)o2)CC1,3.02,0.085
O=C(Nc1ccccc1)C1=CC2(CCNCC2)c2ccccc21,1.3,-14.6
CNS(=O)(=O)c1ccc(C(=O)NCCc2ccccn2)cc1,9.16,14.4
O=C(c1ccccc1-c1ccccc1)N1CCOC2(CNCCOC2)C1 (configuration not stated),1.51,-1.85
CN1CCN(CCO)C(=O)C12CCN(Cc1ccsc1)CC2,-3.89,-1.74
